# The supplement of paper PMC10037445
# The full ranking holds about 2,900 compounds; the median of “NF-kB SEAP reporter activity, fold change vs agonist alone” is about 0.99, and the highest 2% start at about 2.6. Many of the other results were omitted from the sample, so the highest values are more common in it than they were.
# What was measured:
# [1] = system: RAW-Dual; assay: NF-kB SEAP reporter activity, fold change vs agonist alone; higher = enhanced NF-kB activity
# How it was run: (§1)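 After 50 nL of library stock was delivered by pin tool to RAW-Dual macrophages (50,000 cells/well, DMEM, 384-well plates), a PRR agonist was added 1 h later and the plates were kept at 37 °C, 5% CO2. Twenty hours later, IRF was read from supernatant by QuantiLuc luminescence and NF-κB by QuantiBlue absorbance at 620 nm. Reporter activity is stated as fold change over agonist-alone wells. Wells with IncuCyte confluency under 70% of agonist controls in both mask sets were counted as cytotoxic.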
# [2] = system: RAW-Dual; assay: NF-kB SEAP reporter activity, fold change vs agonist alone; cytotoxicity flag (confluency mask): not cytotoxic; library stock concentration (final ~1000-fold dilution): 10 mM; higher = enhanced NF-kB activity
# How it was run: as §1
# [3] = system: RAW-Dual; assay: NF-kB SEAP reporter activity, fold change vs agonist alone; cytotoxicity flag (confluency mask): cytotoxic (confluency <70% of control); library stock concentration (final ~1000-fold dilution): 10 mM; higher = enhanced NF-kB activity
# How it was run: as §1
# [4] = system: RAW-Dual; assay: NF-kB SEAP reporter activity, fold change vs agonist alone; cytotoxicity flag (confluency mask): not cytotoxic; library stock concentration (final ~1000-fold dilution): 10 mM water; higher = enhanced NF-kB activity
# How it was run: as §1
# [5] = library stock concentration (final ~1000-fold dilution): 10 mM, cytotoxicity flag (confluency mask): not cytotoxic, agonist: Imiquimod (TLR7) […]
# [6] = library stock concentration (final ~1000-fold dilution): 10 mM, cytotoxicity flag (confluency mask): not cytotoxic, agonist: MPLA (TLR4) […]
# [7] = agonist: ODN 1826 (TLR9) 0.5 ug/mL
# [8] = agonist: Pam2CSK4 (TLR2/6) 0.1 ug/mL
# [9] = agonist: Pam3CSK4 (TLR2/1) 0.1 ug/mL
# [10] = library stock concentration (final ~1000-fold dilution): 10 mM, cytotoxicity flag (confluency mask): cytotoxic (confluency <70% of control), agonist: Imiquimod (TLR7) […]
# [11] = library stock concentration (final ~1000-fold dilution): 10 mM, cytotoxicity flag (confluency mask): cytotoxic (confluency <70% of control), agonist: MPLA (TLR4) […]
# [12] = library stock concentration (final ~1000-fold dilution): 10 mM water, cytotoxicity flag (confluency mask): not cytotoxic, agonist: Imiquimod (TLR7) […]
# [13] = library stock concentration (final ~1000-fold dilution): 10 mM water, cytotoxicity flag (confluency mask): not cytotoxic, agonist: MPLA (TLR4) […]
compound,measurement,setting,value
CC1CCC/C=C/C2CC(O)CC2C(O)/C=C/C(=O)O1 (stereo not drawn),NF-kB SEAP reporter activity,[1]; [5],1.48
same,NF-kB SEAP reporter activity,[1]; [6],0.636
same,NF-kB SEAP reporter activity,[2]; agonist: LPS (TLR4) 0.1 ug/mL,0.305
same,NF-kB SEAP reporter activity,[2]; [7],0.297
same,NF-kB SEAP reporter activity,[2]; [8],0.209
same,NF-kB SEAP reporter activity,[2]; [9],0.469
Cn1c(CCCCCCC(=O)NO)nc2cc(N(CCCl)CCCl)ccc21,NF-kB SEAP reporter activity,[1]; [10],1.62
same,NF-kB SEAP reporter activity,[1]; [11],2.33
same,NF-kB SEAP reporter activity,[3]; agonist: LPS (TLR4) 0.1 ug/mL,3.35
same,NF-kB SEAP reporter activity,[3]; [7],1.5
same,NF-kB SEAP reporter activity,[3]; [8],1.55
same,NF-kB SEAP reporter activity,[3]; [9],1.91
O=C(O)CCCc1ccc(N(CCCl)CCCl)cc1,NF-kB SEAP reporter activity,[1]; [5],0.998
same,NF-kB SEAP reporter activity,[1]; [6],1
same,NF-kB SEAP reporter activity,[2]; agonist: LPS (TLR4) 0.1 ug/mL,0.89
same,NF-kB SEAP reporter activity,[2]; [7],1.04
same,NF-kB SEAP reporter activity,[2]; [8],1.21
same,NF-kB SEAP reporter activity,[2]; [9],1.24
Cl.O=C(O)Cc1c[nH]cn1,NF-kB SEAP reporter activity,[1]; [5],0.935
same,NF-kB SEAP reporter activity,[1]; [6],1.05
same,NF-kB SEAP reporter activity,[2]; agonist: LPS (TLR4) 0.1 ug/mL,1.34
same,NF-kB SEAP reporter activity,[2]; [7],0.991
same,NF-kB SEAP reporter activity,[2]; [8],0.973
same,NF-kB SEAP reporter activity,[2]; [9],0.728
CNC1C(O)C(OC2C(N)CC(N)C(OC3OC(C(C)O)C(O)C(O)C3N)C2O)OCC1(C)O.O=S(=O)(O)O.O=S(=O)(O)O (stereo not drawn),NF-kB SEAP reporter activity,[1]; [12],0.947
same,NF-kB SEAP reporter activity,[1]; [13],1.07
same,NF-kB SEAP reporter activity,[4]; agonist: LPS (TLR4) 0.1 ug/mL,1.15
same,NF-kB SEAP reporter activity,[4]; [7],1.26
same,NF-kB SEAP reporter activity,[4]; [8],1.15
same,NF-kB SEAP reporter activity,[4]; [9],1.12
CC12NC(Cc3ccccc31)c1ccccc12.O=C(O)/C=C\C(=O)O (stereo not drawn),NF-kB SEAP reporter activity,[1]; [5],1.16
same,NF-kB SEAP reporter activity,[1]; [6],1.1
same,NF-kB SEAP reporter activity,[2]; agonist: LPS (TLR4) 0.1 ug/mL,1.25
same,NF-kB SEAP reporter activity,[2]; [7],0.851
same,NF-kB SEAP reporter activity,[2]; [8],1.13
same,NF-kB SEAP reporter activity,[2]; [9],1.15
COc1cc(C)[nH]c(=O)c1CNC(=O)c1c(C)n(C(C)C2CCN(CC(F)(F)F)CC2)c2ccccc12 (stereo not drawn),NF-kB SEAP reporter activity,[1]; [5],0.35
same,NF-kB SEAP reporter activity,[1]; [6],0.914
same,NF-kB SEAP reporter activity,[2]; agonist: LPS (TLR4) 0.1 ug/mL,0.78
same,NF-kB SEAP reporter activity,[2]; [7],0.953
same,NF-kB SEAP reporter activity,[2]; [8],0.647
same,NF-kB SEAP reporter activity,[2]; [9],0.74
CC(N)C(=O)NC(CO)C(=O)NC(C(=O)NC(C(=O)NC(C(=O)NC(CC(N)=O)C(=O)NC(Cc1ccc(O)cc1)C(=O)NC(C(N)=O)C(C)O)C(C)O)C(C)O)C(C)O (stereo not drawn),NF-kB SEAP reporter activity,[1]; [12],0.968
same,NF-kB SEAP reporter activity,[1]; [13],1.05
same,NF-kB SEAP reporter activity,[4]; agonist: LPS (TLR4) 0.1 ug/mL,1.17
same,NF-kB SEAP reporter activity,[4]; [7],1.25
same,NF-kB SEAP reporter activity,[4]; [8],1.16
same,NF-kB SEAP reporter activity,[4]; [9],1.06
C=C(C)C1Cc2c(ccc3c2OC2COc4cc(OC)c(OC)cc4C2C3=O)O1 (stereo not drawn),NF-kB SEAP reporter activity,[1]; [5],1.87
same,NF-kB SEAP reporter activity,[1]; [6],1.85
same,NF-kB SEAP reporter activity,[2]; agonist: LPS (TLR4) 0.1 ug/mL,3.13
same,NF-kB SEAP reporter activity,[2]; [7],2.36
same,NF-kB SEAP reporter activity,[2]; [8],1.27
same,NF-kB SEAP reporter activity,[2]; [9],1.45
CCC1=CC2CN3CCc4c([nH]c5ccccc45)C(C(=O)OC)(C2)C13 (stereo not drawn),NF-kB SEAP reporter activity,[1]; [5],1.03
same,NF-kB SEAP reporter activity,[1]; [6],1.11
same,NF-kB SEAP reporter activity,[2]; agonist: LPS (TLR4) 0.1 ug/mL,1.04
same,NF-kB SEAP reporter activity,[2]; [7],1.06
same,NF-kB SEAP reporter activity,[2]; [8],0.935
same,NF-kB SEAP reporter activity,[2]; [9],1.03
COC1=CC2C3Cc4ccc(OC)c(O)c4C2(CCN3C)CC1=O.Cl (stereo not drawn),NF-kB SEAP reporter activity,[1]; [5],0.858
same,NF-kB SEAP reporter activity,[1]; [6],0.999
same,NF-kB SEAP reporter activity,[2]; agonist: LPS (TLR4) 0.1 ug/mL,0.877
same,NF-kB SEAP reporter activity,[2]; [7],0.884
same,NF-kB SEAP reporter activity,[2]; [8],1.16
same,NF-kB SEAP reporter activity,[2]; [9],1.09
CN1C2CC(OC(=O)C(CO)c3ccccc3)CC1C1OC12 (stereo not drawn),NF-kB SEAP reporter activity,[1]; [5],0.917
same,NF-kB SEAP reporter activity,[1]; [6],1.04
same,NF-kB SEAP reporter activity,[2]; agonist: LPS (TLR4) 0.1 ug/mL,1.23
same,NF-kB SEAP reporter activity,[2]; [7],1.02
same,NF-kB SEAP reporter activity,[2]; [8],1.11
same,NF-kB SEAP reporter activity,[2]; [9],1.58
CN1Cc2c(ccc3c2OCO3)C2C(O)Cc3cc4c(cc3C21)OCO4 (stereo not drawn),NF-kB SEAP reporter activity,[1]; [10],1.6
same,NF-kB SEAP reporter activity,[1]; [11],1.66
same,NF-kB SEAP reporter activity,[3]; agonist: LPS (TLR4) 0.1 ug/mL,2.16
same,NF-kB SEAP reporter activity,[3]; [7],1.75
same,NF-kB SEAP reporter activity,[3]; [8],1.42
same,NF-kB SEAP reporter activity,[3]; [9],2.18
